PubChem BioAssay (NCI)
The panel holds about 83,000 compounds, 20% with a hit somewhere; the sample as a whole holds those more often.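 Treatment: one concentration, 48 hours, 96-well format. Scoring: percent growth, with anything below 10 considered active.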 Values without a mark were called inactive. Activity calls are given as the source filed them.

Tests used:
Assay in all cases: NCI-60 one-dose screen, 48 h (100 = growth as untreated, 0 = no growth, -100 = all killed)
Conditions in all cases: 10 µM
NCI-H23 lung = system: NCI-H23 lung
NCI-H226 lung = system: NCI-H226 lung
NCI-H322M lung = system: NCI-H322M lung
HOP-62 NSCLC = system: HOP-62 NSCLC
NCI-H460 lung = system: NCI-H460 lung
NCI-H522 lung = system: NCI-H522 lung
A549/ATCC NSCLC = system: A549/ATCC NSCLC
786-0 renal = system: 786-0 renal
COLO 205 colon = system: COLO 205 colon

Work on `COc1cc(/C=C/C(=O)c2ccc(F)cc2)ccc1Oc1nc(Nc2ccc(F)cc2)nc(N(C)C)n1` yielded a growth (NCI-H23 lung) of 66.8%, a growth (NCI-H226 lung) of 53.7% and a growth (NCI-H322M lung) of 79.1%. It also gave a growth (HOP-62 NSCLC) of 93.5%, a growth (NCI-H460 lung) of 69.6% and a growth (NCI-H522 lung) of 62.3%. The growth (A549/ATCC NSCLC) was 74.1%, the growth (786-0 renal) was 71% and the growth (COLO 205 colon) was 118%.
`COc1ccc(C2N(c3ccc(Br)cc3)N=C(C(C)=O)N2[C@H]2[C@H](OC(C)=O)O[C@H](COC(C)=O)[C@@H](OC(C)=O)[C@@H]2OC(C)=O)cc1` (stereo partly specified) was tested, and the growth (NCI-H23 lung) was 75.4%, the growth (NCI-H226 lung) was 69.6% and the growth (NCI-H322M lung) was 73.7%. The growth (HOP-62 NSCLC) was 92%, the growth (NCI-H460 lung) was 52.1% and the growth (NCI-H522 lung) was 48.1%. The growth (A549/ATCC NSCLC) was 66.1%, the growth (786-0 renal) was 92.6% and the growth (COLO 205 colon) was 88.1%.
`O=C(NCCCCC(c1ccc(F)cc1)c1ccc(F)cc1)NCCCc1cccnc1` showed a growth (NCI-H23 lung) of 24%, a growth (NCI-H226 lung) of 41.2% and a growth (NCI-H322M lung) of 64.8%. For the same molecule, the growth (HOP-62 NSCLC) was 56.2%, the growth (NCI-H460 lung) was 28.8% and the growth (NCI-H522 lung) was 16.8%. The growth (A549/ATCC NSCLC) was 27.2%, the growth (786-0 renal) was 47.7% and the growth (COLO 205 colon) was -12.1% (active).
With `COc1ccc(-c2cc(C(=O)N=Nc3c(O)[nH]c4ccccc34)c3ccccc3n2)cc1` the growth (NCI-H23 lung) was -36.4% (active), the growth (NCI-H226 lung) was -36% (active) and the growth (NCI-H322M lung) was 6.23% (active). For the same molecule, the growth (HOP-62 NSCLC) was -42.7% (active), the growth (NCI-H460 lung) was -70.4% (active) and the growth (NCI-H522 lung) was 24.3%. For the same molecule, the growth (A549/ATCC NSCLC) was -37.4% (active), the growth (786-0 renal) was -40.9% (active) and the growth (COLO 205 colon) was -5.77% (active).
In the case of `CO[C@@H]1CSSC1Cn1nc(-c2ccc(Oc3ccccc3)cc2)c2c(N)ncnc21` (stereo partly specified), the growth (NCI-H23 lung) was 46.4%, the growth (NCI-H226 lung) was 31.1% and the growth (NCI-H322M lung) was 63%. The growth (HOP-62 NSCLC) was 86.4%, the growth (NCI-H460 lung) was 16.5% and the growth (NCI-H522 lung) was 1.33% (active). It also gave a growth (A549/ATCC NSCLC) of 35.7%, a growth (786-0 renal) of 45.3% and a growth (COLO 205 colon) of 52%.
With `O=C(NO)c1ccc(CN2CCN(c3nc(-c4ccccc4)c4ccccc4n3)CC2)cc1` the growth (NCI-H23 lung) was -5.08% (active), the growth (NCI-H226 lung) was 3.26% (active) and the growth (NCI-H322M lung) was 23.6%. The growth (HOP-62 NSCLC) was 2.94% (active), the growth (NCI-H460 lung) was 6.1% (active) and the growth (NCI-H522 lung) was -21.2% (active). For the same molecule, the growth (A549/ATCC NSCLC) was 1.35% (active), the growth (786-0 renal) was 14% and the growth (COLO 205 colon) was 6.97% (active).
With `O=C(CSc1nnc(-c2ccc3nc(-c4ccc(Cl)cc4)[nH]c3c2)o1)Nc1ccc(Br)cc1` the growth (NCI-H23 lung) was -82.9% (active), the growth (NCI-H226 lung) was -62.9% (active) and the growth (NCI-H322M lung) was -40.8% (active). The growth (HOP-62 NSCLC) was -66.9% (active), the growth (NCI-H460 lung) was -82.7% (active) and the growth (NCI-H522 lung) was -67.9% (active). For the same molecule, the growth (A549/ATCC NSCLC) was -54.9% (active), the growth (786-0 renal) was -74.9% (active) and the growth (COLO 205 colon) was 0.691% (active).
`COc1ccc2[nH]c(=O)c(CSc3cccc(N)c3)cc2c1` was tested, and the growth (NCI-H23 lung) was 79.2%, the growth (NCI-H226 lung) was 74.5% and the growth (NCI-H322M lung) was 74.6%. It also gave a growth (HOP-62 NSCLC) of 61.5%, a growth (NCI-H460 lung) of 20.7% and a growth (NCI-H522 lung) of 62.6%. The growth (A549/ATCC NSCLC) was 46.4%, the growth (786-0 renal) was 55% and the growth (COLO 205 colon) was 2.77% (active).
Molecule `N#Cc1c(-c2ccc(F)cc2)nc(SCc2ccc(F)cc2)nc1N1CCOCC1` has a growth (NCI-H23 lung) of 71.8%, a growth (NCI-H226 lung) of 48.4% and a growth (NCI-H322M lung) of 78.4%. For the same molecule, the growth (HOP-62 NSCLC) was 24.3%, the growth (NCI-H460 lung) was 73.9% and the growth (NCI-H522 lung) was 55%. For the same molecule, the growth (A549/ATCC NSCLC) was 69%, the growth (786-0 renal) was 24.7% and the growth (COLO 205 colon) was 97.7%.
Work on `CC[C@]12C=CCN3CC[C@@]4(c5cc(C#CCNc6ccc(C)c(Nc7nccc(-c8cccnc8)n7)c6)c(OC)cc5N(C)[C@H]4[C@@](O)(C(=O)OC)[C@@H]1OC(C)=O)C32` (stereo partly specified) yielded a growth (NCI-H23 lung) of 56.3%, a growth (NCI-H226 lung) of 30.6% and a growth (NCI-H322M lung) of 90.8%. For the same molecule, the growth (HOP-62 NSCLC) was 64.2%, the growth (NCI-H460 lung) was 34.1% and the growth (NCI-H522 lung) was 58.5%. The growth (A549/ATCC NSCLC) was 36.8%, the growth (786-0 renal) was 46.3% and the growth (COLO 205 colon) was 31.7%.
`NC(=Nc1ccc(OCCCCCCCCn2ccnn2)cc1)c1ccccc1` showed a growth (NCI-H23 lung) of 20.1%, a growth (NCI-H322M lung) of 60.3% and a growth (HOP-62 NSCLC) of 18.2%. It also gave a growth (A549/ATCC NSCLC) of 24.4% and a growth (786-0 renal) of 45.7%.
Molecule `Cc1ccc2nc(COc3ccc(C(=O)NNC(=S)NCCc4ccccc4)cc3)[nH]c2c1` has a growth (NCI-H23 lung) of 17.2%, a growth (NCI-H226 lung) of 47.2% and a growth (NCI-H322M lung) of 51.7%. It also gave a growth (HOP-62 NSCLC) of 42.4%, a growth (NCI-H460 lung) of 60.4% and a growth (NCI-H522 lung) of 55%. It also gave a growth (A549/ATCC NSCLC) of 104%, a growth (786-0 renal) of 61% and a growth (COLO 205 colon) of 144%.
`O=C(Cn1cc(CSc2nnc3oc4ccccc4n23)nn1)Nc1cccc(Cl)c1` gave a growth (NCI-H23 lung) of 60.2%, a growth (NCI-H226 lung) of 65% and a growth (NCI-H322M lung) of 84.1%. It also gave a growth (HOP-62 NSCLC) of 72.9%, a growth (NCI-H460 lung) of 91.1% and a growth (NCI-H522 lung) of 47.6%. The growth (A549/ATCC NSCLC) was 62.9%, the growth (786-0 renal) was 93.3% and the growth (COLO 205 colon) was 97.8%.
`O=C(NO)c1ccc(CNc2nc(-c3ccccc3)c3ccccc3n2)cc1` was tested, and the growth (NCI-H23 lung) was -49% (active), the growth (NCI-H226 lung) was 6.26% (active) and the growth (NCI-H322M lung) was 11%. The growth (HOP-62 NSCLC) was 0.931% (active), the growth (NCI-H460 lung) was 4.48% (active) and the growth (NCI-H522 lung) was -30.9% (active). For the same molecule, the growth (A549/ATCC NSCLC) was 12.3%, the growth (786-0 renal) was 10.9% and the growth (COLO 205 colon) was -80.4% (active).
`COc1ccc([C@H]2C(C(=O)c3ccc(Cl)cc3)C3(N[C@@H]2c2ccccc2)C(=O)Nc2ccc(Cl)cc23)cc1` (stereo partly specified) was tested, and the growth (NCI-H23 lung) was -56.2% (active), the growth (NCI-H226 lung) was -56.4% (active) and the growth (NCI-H322M lung) was 20%. For the same molecule, the growth (HOP-62 NSCLC) was -57.2% (active), the growth (NCI-H460 lung) was -11.7% (active) and the growth (NCI-H522 lung) was -1.74% (active). For the same molecule, the growth (A549/ATCC NSCLC) was 18.2%, the growth (786-0 renal) was -12% (active) and the growth (COLO 205 colon) was -89.5% (active).
